# Data: PubChem BioAssay (NCATS)
# Results filed as inconclusive are left out. The source made the active and inactive calls. Unless noted, calls follow the shape of the dose curve; as a rule, active = well fitted curve in either direction with a large enough effect (not every such curve was filed as active); inconclusive = small, poorly fitted or top-dose-only effect, or another doubt; inactive = flat fitted curve, though single readings scatter.
# Tests used:
# [1] = target: Lysosomal acid glucosylceramidase (Homo sapiens) (UniProt P04062); assay: Glucocerebrosidase-p2 (AID 348; in the data active = potency below about 10 µM; also: potency is read from the fitted curve at half-maximal effect); settings: purified GBA, blue fluorogenic substrate, 40 min
# How it was run: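 Normal human glucocerebrosidase (0.2 nM) with blue fluorogenic substrate (80 uM final) in citrate/phosphate pH 5.9 with 10mM sodium taurocholate, 0.01% tween-20; 40 min RT, NaOH/glycine stop; fluorescence Ex 365/Em 440; AC50 from a titration from 0.6 nM upwards.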
# [2] = AP1 Signaling Pathway (AID 357); settings: ME-180 AP-1-bla reporter, EGF-induced, beta-lactamase ratio, 5 h; at 7.69 µM (top of the series) unless noted;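 also: ME-180 reporter cells stimulated with EGF at its EC50 level; % is scaled to controls: 0 for no effect and ±100 for the full control effect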
# How it was run: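 Cells are seeded overnight, exposed to compound titrations and an EC50 level of EGF for 5 hours at 37 °C, then loaded with CCF4 dye for 2.5 hours. Beta-lactamase activity under the AP-1 element is read as a blue/green ratio.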
# [3] = target: Cytochrome P450 1A2 (Homo sapiens) (UniProt P05177); assay: p450-cyp1a2 (AID 410; calls by dose curve; also: potency is read from the fitted curve at half-maximal effect); settings: recombinant CYP1A2, luciferin-ME demethylation, luminescence; series mostly up to 57 µM
# How it was run: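 Read-out is luminescence from luciferin produced by CYP1A2 demethylation of Luciferin-ME (100uM, at Km). Detection reagent stopped the 60 min NADPH-dependent reaction; signals were normalized to 57 uM furafylline.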
# [4] = NFAT Signaling Pathway (AID 444); settings: Jurkat NFAT-bla M1, carbachol, beta-lactamase ratio, 5 h; at 7.69 µM (top of the series) unless noted;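 also: carbachol stimulus at about its EC50 of 1 µM final; % is scaled to controls: 0 for no effect and ±100 for the full control effect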
# How it was run: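 Jurkat cells with NFAT-driven β-lactamase reporter and co-expressed M1 receptor, stimulated with carbachol (final 1 uM, ~EC50), compound titration, 5 h at 37 °C. CCF4 loaded 1 h at RT; 460/530 nm ratio gave %activity and AC50.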
# [5] = Stat Signaling Pathway (AID 446); settings: ME-180 (cervical carcinoma) SIE beta-lactamase reporter, IL-6 stimulated, 5 h; at 7.69 µM (top of the series) unless noted;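 also: ME-180 cervical cancer cells given 40 pM IL-6 alongside compound; SIE-controlled beta-lactamase reporter measured as 460/530 nm FRET emission ratio; % is scaled to controls: 0 for no effect and ±100 for the full control effect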
# How it was run: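 FRET read-out (405 nm excitation, 460/530 nm emission) of a beta-lactamase reporter under a STAT-inducible element in ME-180 cervical carcinoma cells. Cells with compound receive 40 pM IL-6 for 5 h. Values are normalised to AC90 stimulation and AC90 JAK-inhibitor controls.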
# [6] = target: Glucocorticoid receptor (Homo sapiens) (UniProt P04150); assay: GR-GFP Redistribution (AID 450;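 active = compounds whose dose series gives a full or clear partial fitted curve of increased nuclear translocation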; also: potency is read from the fitted curve at half-maximal effect); settings: U2OS GR-GFP nuclear translocation, laser cytometry, 2 h
# [7] = target: Glucocorticoid receptor (Homo sapiens) (UniProt P04150); assay: GR-EFC Redistribution (AID 451; calls by dose curve; also: potency is read from the fitted curve at half-maximal effect); settings: CHO-K1 GR-EFC translocation, beta-gal luminescence, 2 h
# How it was run: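 CHO-K1 cells expressing nuclear EA and GR-ED fragments of b-gal; compounds titrated up to 46 uM final, 2 h at 37 C. GR nuclear translocation read as complemented b-gal luminescence after 1 h RT detection.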
# [8] = target: Mitogen-activated protein kinase 10 (Mus musculus) (UniProt Q61831); assay: JNK3 AlphaScreen Assay (AID 530); settings: JNK3 lysate, c-Jun phosphorylation; series mostly up to 57.1 µM;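 also: kinase came from lysate of stimulated human HepG2 cells; signal reports phosphorylation of biotinylated GST-cJun 1-79 at Ser73 with 10 µM ATP; % is scaled to controls: 0 for no effect and ±100 for the full control effect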
# How it was run: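 HepG2 lysate (IL-1b/TNFa pre-activated) + biotin-GST-cJun 1-79 + anti-pSer73 cJun; cpd titration, 15 min RT; ATP 10 uM start; Tris pH 7.6, MgCl2, DTT, vanadate; beads in EDTA buffer; AlphaScreen.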
# [9] = target: 3',5'-cyclic-AMP phosphodiesterase 4B (Homo sapiens) (UniProt Q07343); assay: qHTS Assay for Inhibitors of PDE-IV (AID 607; active = well fitted activation curve with a large enough effect in the main read-out, with a control signal flat, not every such curve was filed as active; also: % of control where 0% means no effect); settings: HEK293 ACTOne CNG channel cells, membrane potential fluorescence; series mostly up to 22.9 µM
# How it was run: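 Cell-based read-out of cAMP via a modified cyclic nucleotide-gated channel and membrane potential dye (535/590 nm) in HEK293 cells expressing PDE4 endogenously. Compounds tested up to 22.9 uM final; 100 uM RO 20-1724 reference.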
# [10] = target: Cytochrome P450 3A4 (Homo sapiens) (UniProt P08684); assay: qHTS Assay for Activators of Cytochrome P450 3A4 (AID 885; active = well fitted curve in the direction sought with a large enough effect; an effect the other way counts as inactive or inconclusive; also: nearly all actives have a fitted effect of over 65% in size); settings: recombinant CYP3A4, Luciferin-PPXE luminescence, 60 min; series mostly up to 57.1 µM
# How it was run: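 Luminescent readout of luciferin formed from 25 uM Luciferin-PPXE (KM level) by 20 nM CYP3A4 in 200 mM KPO4, with 60 min NADPH-driven reaction at room temperature after 10 min compound exposure. Ketoconazole (57 uM) defined 100% inhibition.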
# [11] = qHTS Assay for Lipid Storage Modulators (AID 1519; calls by dose curve); settings: Drosophila S3 cells, BODIPY lipid droplet/cell ratio, laser cytometry, cells loaded with oleic acid; for activity change, negative = inhibition: at 57.5 µM (top of the series)
# How it was run: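 Cells seeded at 5,000 per well were treated with compounds over a concentration series and loaded with oleic acid (400 uM, as added). Lipid droplet fluorescence (488 nm excitation, 500-530 nm channel) was read by laser-scanning cytometry and normalized to 20 uM Triacsin C.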
# [12] = target: Dual specificity protein kinase CLK4 (Homo sapiens) (UniProt Q9HAZ1); assay: qHTS Assay for Inhibitors of CDC-like Kinase 4 (ADP-FP Assay) (AID 1795; active = well fitted curve in the direction sought with a large enough effect; an effect the other way counts as inactive or inconclusive;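 also: recombinant human CLK4 phosphorylating RS repeat peptide at 1 µM ATP; % is scaled to controls: 0 for no effect and ±100 for the full control effect; nearly all actives have a fitted effect of over 60% in size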); settings: Transcreener ADP fluorescence polarization; series mostly up to 50 µM
# How it was run: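 Recombinant Clk4 (6.25 nM) phosphorylated 100 uM RS repeat peptide with 1 uM ATP in 25 mM Tris pH 7.5, 10 mM MgCl2, 0.5 mM EGTA, 2.5 mM DTT, 0.01% Triton X-100 for 1 h. ADP was detected by Transcreener ADP2 competitive fluorescence polarization after 30 min at room temperature.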
# [13] = target: Ubiquitin carboxyl-terminal hydrolase 1 (Homo sapiens) (UniProt O94782); assay: Inhibitors of USP1/UAF1: Pilot qHTS (AID 504865; active = well fitted curve in the direction sought with a large enough effect; an effect the other way counts as inactive or inconclusive;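 also: rhodamine fluorescence freed from ubiquitin-rhodamine substrate followed over time; top concentration of the series differs between compounds; % is scaled to controls: 0 for no effect and ±100 for the full control effect; nearly all actives have a fitted effect of over 35% in size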); settings: purified USP1/UAF1, Ub-rhodamine cleavage fluorescence; series mostly up to 54.9 µM
# How it was run: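 USP1/UAF1 complex at 1 nM preincubated 15 min at room temperature with compound, then Ub-Rho substrate added at 150 nM final. Fluorescence (480/540 nm) read kinetically in 50 mM HEPES pH 7.8, 0.5 mM EDTA, 1 mM TCEP, 0.1 mg/ml BSA, 0.01% Tween-20.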
# [14] = Primary qHTS for small molecule stabilizers of the endoplasmic reticulum resident proteome: Secreted ER Calcium Modulated Protein (SERCaMP) assay (AID 1508630; active = well fitted curve in the direction sought with a large enough effect; an effect the other way counts as inactive or inconclusive; also: % is scaled to controls: 0 for no effect and ±100 for the full control effect); settings: SH-SY5Y GLuc-SERCaMP (Gaussia luciferase released on ER calcium loss) secretion, thapsigargin, luminescence; series mostly up to 38.4 µM
# How it was run: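 The SH-SY5Y reporter protocol was run at 3 concentrations up to 38.3 uM (primary) or 11 concentrations (follow-up): 16 h compound, 100 nM thapsigargin for 4 h, then extracellular luciferase luminescence.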
# [15] = measured here: cell count channel max response
# [16] = measured here: lipid channel max response
# Chain of Glucocorticoid receptor (Homo sapiens) (P04150 whole entry, looked up, the tested form may be a part): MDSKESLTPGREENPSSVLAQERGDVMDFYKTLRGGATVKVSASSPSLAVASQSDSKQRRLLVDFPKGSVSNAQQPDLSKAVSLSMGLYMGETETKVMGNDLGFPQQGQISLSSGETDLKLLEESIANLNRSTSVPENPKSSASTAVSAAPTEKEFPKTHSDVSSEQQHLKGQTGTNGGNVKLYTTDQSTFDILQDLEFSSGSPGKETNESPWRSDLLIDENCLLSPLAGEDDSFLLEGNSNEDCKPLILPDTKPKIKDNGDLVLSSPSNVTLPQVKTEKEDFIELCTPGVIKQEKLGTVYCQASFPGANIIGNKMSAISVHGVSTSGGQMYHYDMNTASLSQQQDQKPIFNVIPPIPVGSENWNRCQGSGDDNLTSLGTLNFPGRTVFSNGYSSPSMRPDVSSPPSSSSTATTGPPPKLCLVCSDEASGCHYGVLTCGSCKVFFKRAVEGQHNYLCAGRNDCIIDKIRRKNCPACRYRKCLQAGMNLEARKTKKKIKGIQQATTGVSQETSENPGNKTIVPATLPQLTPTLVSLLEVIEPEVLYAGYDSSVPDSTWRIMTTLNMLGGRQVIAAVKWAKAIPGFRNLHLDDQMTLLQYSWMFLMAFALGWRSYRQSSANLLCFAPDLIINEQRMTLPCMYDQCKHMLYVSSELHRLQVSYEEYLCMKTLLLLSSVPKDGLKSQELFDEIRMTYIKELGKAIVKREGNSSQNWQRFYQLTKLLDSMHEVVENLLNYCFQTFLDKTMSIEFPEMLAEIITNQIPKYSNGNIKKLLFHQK
# Chain of Cytochrome P450 1A2 (Homo sapiens) (P05177 whole entry, looked up): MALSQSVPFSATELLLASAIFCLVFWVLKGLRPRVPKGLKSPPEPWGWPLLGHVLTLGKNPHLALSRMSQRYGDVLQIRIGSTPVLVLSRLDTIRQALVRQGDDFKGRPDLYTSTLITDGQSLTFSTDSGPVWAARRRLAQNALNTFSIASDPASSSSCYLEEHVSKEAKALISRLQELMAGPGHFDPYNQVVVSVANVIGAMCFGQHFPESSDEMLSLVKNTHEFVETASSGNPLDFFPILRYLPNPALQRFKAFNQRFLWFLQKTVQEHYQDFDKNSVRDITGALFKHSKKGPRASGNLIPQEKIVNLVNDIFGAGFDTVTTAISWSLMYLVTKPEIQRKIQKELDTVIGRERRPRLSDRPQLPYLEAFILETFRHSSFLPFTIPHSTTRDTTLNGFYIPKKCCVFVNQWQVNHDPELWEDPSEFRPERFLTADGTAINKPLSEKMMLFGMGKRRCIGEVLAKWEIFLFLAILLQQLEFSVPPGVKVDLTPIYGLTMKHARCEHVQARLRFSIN
# Chain of Dual specificity protein kinase CLK4 (Homo sapiens) (Q9HAZ1 whole entry, looked up): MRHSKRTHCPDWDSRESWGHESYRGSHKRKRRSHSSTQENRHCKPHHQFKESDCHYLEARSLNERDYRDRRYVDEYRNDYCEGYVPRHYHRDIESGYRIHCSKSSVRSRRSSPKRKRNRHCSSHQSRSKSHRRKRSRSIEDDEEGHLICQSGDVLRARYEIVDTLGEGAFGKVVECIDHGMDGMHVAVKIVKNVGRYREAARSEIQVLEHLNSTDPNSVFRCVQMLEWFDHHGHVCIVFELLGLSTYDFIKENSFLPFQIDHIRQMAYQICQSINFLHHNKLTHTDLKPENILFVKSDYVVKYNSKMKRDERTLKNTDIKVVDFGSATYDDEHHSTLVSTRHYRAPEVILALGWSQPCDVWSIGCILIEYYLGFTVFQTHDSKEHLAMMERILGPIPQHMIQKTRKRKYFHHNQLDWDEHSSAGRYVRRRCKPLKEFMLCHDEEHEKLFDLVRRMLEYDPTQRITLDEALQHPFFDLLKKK
# Chain of Ubiquitin carboxyl-terminal hydrolase 1 (Homo sapiens) (O94782 whole entry, looked up): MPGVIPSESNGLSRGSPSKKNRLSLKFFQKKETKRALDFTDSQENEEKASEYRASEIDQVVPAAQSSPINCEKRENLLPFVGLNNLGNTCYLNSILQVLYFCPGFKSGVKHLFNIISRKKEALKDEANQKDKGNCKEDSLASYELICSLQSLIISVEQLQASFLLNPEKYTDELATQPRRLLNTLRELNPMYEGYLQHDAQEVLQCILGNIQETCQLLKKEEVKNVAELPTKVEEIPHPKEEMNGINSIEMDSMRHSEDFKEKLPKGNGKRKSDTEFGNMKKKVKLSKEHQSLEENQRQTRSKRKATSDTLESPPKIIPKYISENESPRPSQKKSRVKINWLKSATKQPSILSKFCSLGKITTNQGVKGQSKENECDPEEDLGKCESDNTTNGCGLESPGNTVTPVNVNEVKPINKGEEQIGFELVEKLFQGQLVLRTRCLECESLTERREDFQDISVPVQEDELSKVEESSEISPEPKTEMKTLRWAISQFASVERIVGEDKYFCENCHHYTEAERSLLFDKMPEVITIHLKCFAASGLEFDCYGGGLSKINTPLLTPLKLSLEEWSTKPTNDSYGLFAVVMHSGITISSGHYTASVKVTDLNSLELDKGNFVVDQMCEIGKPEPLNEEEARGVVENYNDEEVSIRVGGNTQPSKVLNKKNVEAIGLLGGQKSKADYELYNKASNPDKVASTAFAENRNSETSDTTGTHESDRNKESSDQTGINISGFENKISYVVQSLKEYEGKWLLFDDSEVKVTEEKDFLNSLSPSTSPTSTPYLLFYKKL
# Chain of Lysosomal acid glucosylceramidase (Homo sapiens) (P04062 whole entry, looked up): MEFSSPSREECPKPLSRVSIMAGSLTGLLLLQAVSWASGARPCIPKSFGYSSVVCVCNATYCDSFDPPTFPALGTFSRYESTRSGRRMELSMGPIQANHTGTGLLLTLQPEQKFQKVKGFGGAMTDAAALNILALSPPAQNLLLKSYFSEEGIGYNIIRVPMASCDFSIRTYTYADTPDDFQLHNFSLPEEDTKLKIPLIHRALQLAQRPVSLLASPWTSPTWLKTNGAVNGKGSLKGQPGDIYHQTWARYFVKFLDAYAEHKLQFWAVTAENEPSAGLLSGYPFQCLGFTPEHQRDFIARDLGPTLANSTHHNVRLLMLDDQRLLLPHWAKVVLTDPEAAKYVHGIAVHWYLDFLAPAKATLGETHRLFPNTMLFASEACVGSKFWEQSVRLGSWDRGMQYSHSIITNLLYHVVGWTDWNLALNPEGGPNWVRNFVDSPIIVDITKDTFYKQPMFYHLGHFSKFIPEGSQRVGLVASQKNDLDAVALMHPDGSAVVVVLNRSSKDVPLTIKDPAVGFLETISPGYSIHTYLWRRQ
# Chain of Cytochrome P450 3A4 (Homo sapiens) (P08684 whole entry, looked up): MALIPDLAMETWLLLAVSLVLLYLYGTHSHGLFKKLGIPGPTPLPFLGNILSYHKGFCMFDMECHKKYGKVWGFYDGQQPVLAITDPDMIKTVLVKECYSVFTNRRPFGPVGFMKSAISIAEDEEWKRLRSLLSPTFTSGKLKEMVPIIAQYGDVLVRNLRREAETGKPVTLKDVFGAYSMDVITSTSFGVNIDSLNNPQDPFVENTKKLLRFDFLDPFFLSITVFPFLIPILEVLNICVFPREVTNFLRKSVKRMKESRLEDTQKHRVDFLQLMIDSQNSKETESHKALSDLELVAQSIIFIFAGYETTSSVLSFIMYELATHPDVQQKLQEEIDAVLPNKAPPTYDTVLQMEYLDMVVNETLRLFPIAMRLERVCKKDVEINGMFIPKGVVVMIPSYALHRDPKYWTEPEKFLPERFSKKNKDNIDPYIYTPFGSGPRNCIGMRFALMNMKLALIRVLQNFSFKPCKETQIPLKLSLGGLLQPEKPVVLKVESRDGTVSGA
# Chain of 3',5'-cyclic-AMP phosphodiesterase 4B (Homo sapiens) (Q07343 whole entry, looked up): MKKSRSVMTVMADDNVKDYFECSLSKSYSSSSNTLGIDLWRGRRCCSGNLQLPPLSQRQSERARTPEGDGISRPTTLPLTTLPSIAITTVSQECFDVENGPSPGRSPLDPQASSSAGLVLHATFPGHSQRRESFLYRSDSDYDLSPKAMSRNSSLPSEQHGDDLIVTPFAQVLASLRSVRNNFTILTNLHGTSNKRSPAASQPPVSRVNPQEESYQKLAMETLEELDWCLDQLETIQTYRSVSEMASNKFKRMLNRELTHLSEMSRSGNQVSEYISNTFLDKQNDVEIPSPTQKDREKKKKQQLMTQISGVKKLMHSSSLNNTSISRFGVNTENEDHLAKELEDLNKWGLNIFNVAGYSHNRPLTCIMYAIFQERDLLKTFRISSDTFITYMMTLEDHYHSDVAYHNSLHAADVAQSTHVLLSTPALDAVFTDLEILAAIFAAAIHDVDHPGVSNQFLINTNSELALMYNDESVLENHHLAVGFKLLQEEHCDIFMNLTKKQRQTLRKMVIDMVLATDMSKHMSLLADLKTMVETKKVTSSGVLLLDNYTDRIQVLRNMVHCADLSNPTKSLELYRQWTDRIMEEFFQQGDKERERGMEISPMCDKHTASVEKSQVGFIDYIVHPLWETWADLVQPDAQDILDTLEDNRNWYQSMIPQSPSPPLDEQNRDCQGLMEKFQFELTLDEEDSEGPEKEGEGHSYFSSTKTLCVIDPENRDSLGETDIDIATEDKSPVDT
SMILES,Potency [1],"activity change, negative = inhibition [2]",Potency [3],"activity change, negative = inhibition [4]","activity, negative = inhibition [5]",Potency [6],Potency [7],outcome [8],Potency [9],Potency [10],"activity change, negative = inhibition [11]","max response [11, 15]","max response [11, 16]",Potency [12],Potency [13],Potency [14]
CC(=O)NCCNc1ccnc(-c2ccccc2C(F)(F)F)n1,> 11.4 µM (inactive),0.161% (inactive),15.8 µM (active),-3.29% (inactive),11.9% (inactive),> 46 µM (inactive),> 46 µM (inactive),inactive,inactive,inactive,4.45% (inactive),8.35%,14.6%,inactive,inactive,inactive
CCNc1ncc2nc(C)c(=O)n(C)c2n1,> 11.4 µM (inactive),-6.84% (inactive),5.01 µM (active),2.38% (inactive),-8.23% (inactive),> 9.22 µM (inactive),> 46 µM (inactive),inactive,,,2.6% (inactive),22.7%,26.7%,inactive,inactive,inactive
Cc1ccccc1-c1nccc(NCCN2CCOCC2)n1,> 11.4 µM (inactive),20.7% (inactive),5.01 µM (active),-13.9% (inactive),-1.96% (inactive),> 46 µM (inactive),> 46 µM (inactive),inactive,inactive,inactive,3.61% (inactive),17.5%,21.4%,inactive,inactive,inactive
